# Measured values reported in the supplement of paper PMC10849652.
# The full data set covers some 8,800 targets. This sample favours those with a hit. About 0.5% of all pairs of compound and target were hits. Values without a mark were called inactive.
# Legend:
# Experiment in all cases: log2 fold change, soluble protein after heating vs DMSO (PISA); higher = thermal stabilisation; K562 lysate, 10 uM; active = over 0.2 and 3.5 SD of the protein, either way, in both replicates (recomputed)
# [1] = compound: C/C(=N\NC(=O)C1=CC(=CC=C1)S(=O)(=O)N2CCOCC2)/C3=C(C=CC(=C3)Cl)O
# In short: (§1)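 K562 pellets were dounce-homogenised in PBS pH 7.4 containing 1 mM MgCl2, and the crude extract, at 1 mg/mL protein, was exposed to 10 μM compound for 30 min. Aliquots were heated for 3 min across 48°C-58°C, pooled, brought to 0.5% NP-40 at 4°C and spun at 21,000xg for 90 min, with the supernatant taken as soluble protein. TMTpro 16plex LC-MS/MS with equalised channel sums quantified that protein. Values are log-two fold changes in thermal stability relative to solvent controls, taken from duplicates.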
# [2] = compound: C1=CC2=C(C=CC(=C2)/C=C\3/C(=O)NC(=NCC4=CC=CS4)S3)N=C1
# In short: as §1
# [3] = compound: C1=CC=C2C(=C1)C3=NNC4=CC=CC(=C43)C2=O
# In short: as §1
# [4] = compound: C1CCN(C1)C(=O)NC2=CC=CC(=C2)NC3=NC=C(C(=N3)NCCC4=CN=CN4)Br
# In short: as §1
# [5] = compound: C1CN(CCC1(CC2=CC=C(C=C2)Cl)N)C3=NC=NC4=C3C=CN4
# In short: as §1
# [6] = compound: CC1=C(C2=C(C=C1)C(=O)C3=CC=CC=C3N2CCCN)C
# In short: as §1
# erlotinib = compound: C#Cc1cccc(Nc2ncnc3cc(OCCOC)c(OCCOC)cc23)c1 [erlotinib]
# In short: as §1
# [7] = compound: C1=CC(=CC=C1C2=NC3=C(N2)C=C(C=C3)C(=O)N)OC4=CC=C(C=C4)Cl
# In short: as §1
# [8] = compound: CC(C)C1=C2N=C(C=C(N2N=C1)NCC3=CC=CC=C3)NCCCCCCN
# In short: as §1
# [9] = compound: CC1=C(C=C(C=C1)NC(=O)C2=CC(=CC=C2)C(C)(C)C#N)NC3=CC4=C(C=C3)N=CN(C4=O)C
# In short: as §1
# [10] = compound: CC(=O)c1cnc2ccc(-c3cc(Cl)c(O)c(Cl)c3)nc2c1N[C@H]1CC[C@H](CN(C)C)CC1
# In short: as §1
# [11] = compound: CC1=CC=C(C=C1)SC2=C3C=C(SC3=CN=C2)C(=O)N
# In short: as §1
# [12] = compound: CC1=C(C(CC(=O)N1)C2=CC=C(C=C2)C(F)(F)F)C(=O)NC3=C(C=C4C(=C3)C=NN4)F
# In short: as §1
# [13] = compound: C1=CC2=NC=CN=C2C=C1/C=C/3\C(=O)NC(=O)S3
# In short: as §1
# ibrutinib = compound: C=CC(=O)N1CCC[C@@H](n2nc(-c3ccc(Oc4ccccc4)cc3)c3c(N)ncnc32)C1 [ibrutinib]
# In short: as §1
# [14] = compound: C1=CC=C(C=C1)C2=NC(=C(N2)C3=CC=NC=C3)C4=CC(=C(C=C4)Cl)O
# In short: as §1
# IRAK-1-4 Inhibitor I = compound: C1COCCN1CCN2C3=CC=CC=C3N=C2NC(=O)C4=CC(=CC=C4)[N+](=O)[O-] [IRAK-1-4 Inhibitor I]
# In short: as §1
# ralimetinib = compound: CC(C)(C)Cn1c(N)nc2ccc(-c3[nH]c(C(C)(C)C)nc3-c3ccc(F)cc3)nc21 [ralimetinib]
# In short: as §1
# [15] = compound: CC(C)(O)CC(=O)NCCn1ccc2ncnc(Nc3ccc(Oc4cccc(C(F)(F)F)c4)c(Cl)c3)c21
# In short: as §1
# [16] = compound: CC1=C(C=C(C=C1)NC(=O)C2=CC(=CC=C2)N(C)C)NC(=O)C3=CC=C(C=C3)O
# In short: as §1
# Chain of UniProt Q4G0P3 (Q4G0P3 whole entry, looked up): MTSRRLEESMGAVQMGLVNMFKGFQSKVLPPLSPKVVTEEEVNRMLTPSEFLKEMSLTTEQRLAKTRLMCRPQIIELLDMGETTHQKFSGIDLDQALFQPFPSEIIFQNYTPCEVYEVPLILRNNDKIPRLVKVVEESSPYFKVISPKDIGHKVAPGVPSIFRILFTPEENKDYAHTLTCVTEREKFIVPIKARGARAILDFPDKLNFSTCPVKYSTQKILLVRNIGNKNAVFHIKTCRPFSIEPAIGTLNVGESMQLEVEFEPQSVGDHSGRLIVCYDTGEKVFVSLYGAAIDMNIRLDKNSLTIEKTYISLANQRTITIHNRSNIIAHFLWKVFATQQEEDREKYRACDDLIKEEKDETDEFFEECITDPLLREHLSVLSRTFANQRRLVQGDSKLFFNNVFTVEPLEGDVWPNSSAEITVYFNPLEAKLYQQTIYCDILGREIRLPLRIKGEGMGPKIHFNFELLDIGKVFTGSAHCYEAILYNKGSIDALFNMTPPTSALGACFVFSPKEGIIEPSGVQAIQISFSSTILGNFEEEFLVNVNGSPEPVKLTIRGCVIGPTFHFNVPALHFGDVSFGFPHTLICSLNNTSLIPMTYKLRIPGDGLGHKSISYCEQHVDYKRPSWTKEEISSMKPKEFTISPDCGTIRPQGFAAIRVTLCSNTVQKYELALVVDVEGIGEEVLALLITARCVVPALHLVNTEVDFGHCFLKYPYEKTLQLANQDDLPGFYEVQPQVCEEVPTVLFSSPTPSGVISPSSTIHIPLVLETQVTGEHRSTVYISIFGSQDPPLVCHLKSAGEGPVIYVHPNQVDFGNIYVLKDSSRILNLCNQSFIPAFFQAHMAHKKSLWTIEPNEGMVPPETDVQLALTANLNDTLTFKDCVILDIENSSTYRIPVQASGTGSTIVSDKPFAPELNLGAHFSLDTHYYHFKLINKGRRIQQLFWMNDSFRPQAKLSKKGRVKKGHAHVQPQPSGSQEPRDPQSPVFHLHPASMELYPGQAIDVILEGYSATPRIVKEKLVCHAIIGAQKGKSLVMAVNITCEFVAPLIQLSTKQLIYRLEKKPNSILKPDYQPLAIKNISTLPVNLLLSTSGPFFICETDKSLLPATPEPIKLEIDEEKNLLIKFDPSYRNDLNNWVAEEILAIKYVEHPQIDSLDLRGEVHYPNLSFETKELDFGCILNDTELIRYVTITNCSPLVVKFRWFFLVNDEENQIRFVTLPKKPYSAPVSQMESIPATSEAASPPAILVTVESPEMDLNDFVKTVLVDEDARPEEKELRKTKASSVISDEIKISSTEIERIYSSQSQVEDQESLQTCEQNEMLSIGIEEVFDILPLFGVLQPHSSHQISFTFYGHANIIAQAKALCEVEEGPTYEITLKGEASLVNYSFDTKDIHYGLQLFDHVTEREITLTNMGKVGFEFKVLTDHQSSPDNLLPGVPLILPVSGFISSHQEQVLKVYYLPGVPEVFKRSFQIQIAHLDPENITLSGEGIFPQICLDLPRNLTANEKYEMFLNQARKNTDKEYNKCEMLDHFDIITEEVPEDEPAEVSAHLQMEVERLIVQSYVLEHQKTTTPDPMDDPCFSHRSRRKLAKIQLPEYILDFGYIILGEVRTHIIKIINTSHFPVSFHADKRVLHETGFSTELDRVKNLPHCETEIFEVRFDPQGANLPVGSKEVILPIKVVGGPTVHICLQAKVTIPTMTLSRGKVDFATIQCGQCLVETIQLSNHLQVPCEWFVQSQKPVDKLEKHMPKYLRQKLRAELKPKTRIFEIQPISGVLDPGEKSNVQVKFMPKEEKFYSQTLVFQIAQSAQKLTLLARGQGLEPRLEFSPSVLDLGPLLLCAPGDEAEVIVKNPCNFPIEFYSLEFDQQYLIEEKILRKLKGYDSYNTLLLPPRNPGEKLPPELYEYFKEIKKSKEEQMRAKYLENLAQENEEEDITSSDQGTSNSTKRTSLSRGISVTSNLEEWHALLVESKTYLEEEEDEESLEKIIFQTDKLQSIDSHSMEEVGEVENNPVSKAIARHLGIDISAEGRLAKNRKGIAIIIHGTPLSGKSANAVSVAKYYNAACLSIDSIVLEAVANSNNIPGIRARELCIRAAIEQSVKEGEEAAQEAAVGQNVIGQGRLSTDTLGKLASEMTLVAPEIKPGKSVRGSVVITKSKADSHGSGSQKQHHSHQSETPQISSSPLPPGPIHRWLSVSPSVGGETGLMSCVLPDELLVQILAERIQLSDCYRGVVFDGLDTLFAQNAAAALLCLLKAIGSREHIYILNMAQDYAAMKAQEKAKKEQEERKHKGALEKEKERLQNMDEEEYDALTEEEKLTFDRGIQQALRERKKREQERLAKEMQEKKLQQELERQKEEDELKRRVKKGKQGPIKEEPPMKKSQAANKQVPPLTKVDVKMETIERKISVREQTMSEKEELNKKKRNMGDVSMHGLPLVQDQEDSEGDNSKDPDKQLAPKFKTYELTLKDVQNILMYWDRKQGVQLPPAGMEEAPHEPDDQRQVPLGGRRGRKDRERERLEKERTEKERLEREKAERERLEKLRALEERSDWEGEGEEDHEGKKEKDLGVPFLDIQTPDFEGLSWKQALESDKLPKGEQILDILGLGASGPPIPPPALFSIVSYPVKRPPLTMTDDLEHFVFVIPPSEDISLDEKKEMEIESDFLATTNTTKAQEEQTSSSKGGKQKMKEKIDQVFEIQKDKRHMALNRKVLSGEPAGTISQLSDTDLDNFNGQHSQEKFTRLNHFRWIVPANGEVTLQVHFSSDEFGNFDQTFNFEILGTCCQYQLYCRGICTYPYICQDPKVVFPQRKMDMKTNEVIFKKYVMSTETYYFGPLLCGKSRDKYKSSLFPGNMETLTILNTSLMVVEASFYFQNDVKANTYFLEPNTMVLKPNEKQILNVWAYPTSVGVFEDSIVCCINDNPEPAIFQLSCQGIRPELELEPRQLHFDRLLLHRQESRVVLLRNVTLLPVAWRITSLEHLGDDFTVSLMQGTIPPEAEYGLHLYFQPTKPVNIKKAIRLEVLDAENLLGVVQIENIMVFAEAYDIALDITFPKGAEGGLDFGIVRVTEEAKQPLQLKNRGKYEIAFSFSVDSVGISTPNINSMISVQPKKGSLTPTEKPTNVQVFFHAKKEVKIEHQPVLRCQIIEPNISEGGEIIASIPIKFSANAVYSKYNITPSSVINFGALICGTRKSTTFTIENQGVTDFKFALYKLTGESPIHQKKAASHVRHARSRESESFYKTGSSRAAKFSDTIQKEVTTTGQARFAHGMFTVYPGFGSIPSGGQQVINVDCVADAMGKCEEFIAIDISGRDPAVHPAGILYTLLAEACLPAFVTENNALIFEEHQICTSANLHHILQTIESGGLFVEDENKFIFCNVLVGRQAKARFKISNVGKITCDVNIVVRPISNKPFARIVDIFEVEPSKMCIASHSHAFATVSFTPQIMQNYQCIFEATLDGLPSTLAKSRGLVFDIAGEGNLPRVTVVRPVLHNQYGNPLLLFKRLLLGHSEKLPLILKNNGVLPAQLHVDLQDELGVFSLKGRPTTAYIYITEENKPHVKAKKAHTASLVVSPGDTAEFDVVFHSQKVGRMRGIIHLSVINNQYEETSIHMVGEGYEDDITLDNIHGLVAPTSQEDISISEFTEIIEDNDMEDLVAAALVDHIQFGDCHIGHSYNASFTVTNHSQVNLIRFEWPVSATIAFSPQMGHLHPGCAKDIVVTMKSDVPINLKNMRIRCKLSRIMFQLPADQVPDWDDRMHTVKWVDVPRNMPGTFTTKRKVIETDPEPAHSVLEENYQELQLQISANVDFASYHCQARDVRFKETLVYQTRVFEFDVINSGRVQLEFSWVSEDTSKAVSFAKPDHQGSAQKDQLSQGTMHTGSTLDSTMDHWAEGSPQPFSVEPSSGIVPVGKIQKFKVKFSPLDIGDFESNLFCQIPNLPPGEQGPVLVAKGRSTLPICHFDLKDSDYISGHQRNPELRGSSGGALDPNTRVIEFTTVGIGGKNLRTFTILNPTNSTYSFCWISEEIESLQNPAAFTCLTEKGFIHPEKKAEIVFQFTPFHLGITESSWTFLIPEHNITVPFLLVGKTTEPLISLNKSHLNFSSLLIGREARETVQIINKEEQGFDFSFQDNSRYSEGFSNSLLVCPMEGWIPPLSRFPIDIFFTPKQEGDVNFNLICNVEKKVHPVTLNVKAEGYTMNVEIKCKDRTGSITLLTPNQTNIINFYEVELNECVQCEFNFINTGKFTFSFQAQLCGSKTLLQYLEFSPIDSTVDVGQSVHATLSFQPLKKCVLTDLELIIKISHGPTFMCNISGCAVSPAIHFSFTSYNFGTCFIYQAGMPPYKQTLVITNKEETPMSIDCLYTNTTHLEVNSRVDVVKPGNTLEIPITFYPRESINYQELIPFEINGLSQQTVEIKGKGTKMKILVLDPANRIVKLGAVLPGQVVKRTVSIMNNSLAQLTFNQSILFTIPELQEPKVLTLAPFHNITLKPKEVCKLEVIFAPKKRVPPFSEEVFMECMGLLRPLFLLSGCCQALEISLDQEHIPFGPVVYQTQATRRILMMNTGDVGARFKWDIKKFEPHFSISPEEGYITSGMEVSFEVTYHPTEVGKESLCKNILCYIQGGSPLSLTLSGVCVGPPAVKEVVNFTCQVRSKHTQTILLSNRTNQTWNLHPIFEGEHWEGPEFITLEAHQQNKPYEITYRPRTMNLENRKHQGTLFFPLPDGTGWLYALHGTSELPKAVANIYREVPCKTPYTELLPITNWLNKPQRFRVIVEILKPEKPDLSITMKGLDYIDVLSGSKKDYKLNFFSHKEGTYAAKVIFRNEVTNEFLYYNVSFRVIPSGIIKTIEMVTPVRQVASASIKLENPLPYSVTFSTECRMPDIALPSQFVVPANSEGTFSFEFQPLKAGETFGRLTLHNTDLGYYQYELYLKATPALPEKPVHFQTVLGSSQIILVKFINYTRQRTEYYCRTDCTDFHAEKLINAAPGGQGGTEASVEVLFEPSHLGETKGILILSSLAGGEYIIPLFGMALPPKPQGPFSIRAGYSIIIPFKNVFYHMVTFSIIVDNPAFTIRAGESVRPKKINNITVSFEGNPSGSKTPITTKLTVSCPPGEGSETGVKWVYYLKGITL
Target,log2 fold change [1],log2 fold change [2],log2 fold change [3],log2 fold change [4],log2 fold change [5],log2 fold change [6],log2 fold change (erlotinib),log2 fold change [7],log2 fold change [8],log2 fold change [9],log2 fold change [10],log2 fold change [11],log2 fold change [12],log2 fold change [13],log2 fold change (ibrutinib),log2 fold change [14],log2 fold change (IRAK-1-4 Inhibitor I),log2 fold change (ralimetinib),log2 fold change [15],log2 fold change [16]
GTPBP6 (UniProt O43824),0.187,0.11,-0.048,-0.082,0.037,-0.617,,,,,,,,,,,,,,
ITPRIP (UniProt Q8IWB1),,,,,,0.041,0.218,-0.16,0.023,,,,,,,,,,,
GPLD1 (UniProt P80108),,,,,,-0.058,,,,-0.187,,,,,,,,,,
ITGB1BP2 (UniProt Q9UKP3),0.017,-0.001,0.039,-0.117,0.09,0.139,,,,,,,,,,,,,,
IGF2BP2 isoform 6 (UniProt Q9Y6M1),,,,,,,,,,,-0.031,-0.016,,,,,,,,
HNRNPD (UniProt D6RF44),,,,,,,,,,-0.334,,,0.111,,,,,,,
HNRNPM (UniProt M0QZM1),0.07,0.044,0.066,0.046,0.086,0.121,,,,-0.068,,,,0.246,0.003,,,,,
IMPDH2 (UniProt H0Y4R1),-0.014,0.023,-0.029,0.099,0.076,0.032,,,,-0.04,-0.047,0.032,-0.019,-0.118,-0.025,-0.155,0.037,-0.069,-0.112,0.062
HYDIN (UniProt Q4G0P3),-0.022,0.005,0.036,-0.054,0.022,-0.05,,,,,-0.076,0.017,,,,1.34 (active),0.712,0.148,-0.071,-0.107
IGFBP4 (UniProt P22692),,,,,,0.236,0.06,0.025,-0.029,0.123,0.169,-0.139,-0.021,0.218,0.035,-0.033,0.016,0.012,-0.087,0.037
ISL2 (UniProt Q96A47),,,,,,-0.003,-0.149,0.003,0.019,-0.075,,,,0.032,0.05,-0.014,0.016,0.056,-0.089,0.01
IPP (UniProt Q9Y573),-0.192,-0.181,-0.105,0.179,0.041,-0.006,-0.04,-0.017,-0.073,,0.042,-0.044,,,,0.025,-0.035,0.14,-0.056,0.088
"HNRNPL, A0A3B3ITJ4",,,,,,,,,,,0.033,-0.104,,-0.086,0.033,,,,,
HSPA8 (UniProt E9PN89),,,,-0.045,-0.043,0.017,0.02,-0.004,0.007,0.093,-0.051,-0.083,-0.036,-0.095,0.081,0.082,-0.055,0.034,-0.215,0.231
ITPR2 (UniProt Q14571),,,,,,-0.072,0.058,0.163,0.063,,-0.04,-0.322,-0.137,,,-0.051,0.021,0.069,-0.233,-0.031
"GYPA, A0A2R8Y7F9",,,,,,,,,,,,,,0.066,-0.019,,,,,
JAK3 (UniProt P52333),0.037,-0.075,0.23,,,,,,,-0.016,0.056,0.078,,-0.041,0.076,,,,,
ITM2B (UniProt Q9Y287),0.225,-0.202,0.052,,,-0.011,-0.039,0.02,-0.044,0.019,,,0.051,0.026,-0.04,0.005,0.023,0.131,-0.106,-0.088
HNRNPM (UniProt M0R019),0.224,0.178,-0.128,,,,,,,,,,,,,,,,,
KDM5B isoform 2 (UniProt Q9UGL1),0.03,-0.021,-0.074,-0.035,0.099,-0.129,0.07,0.006,-0.072,-0.016,-0.046,-0.098,,0.031,-0.075,0.012,0.011,-0.083,-0.165,-0.095
GNB4 (UniProt Q9HAV0),,,,-0.035,-0.005,-0.036,-0.017,0.067,0,0.073,-0.071,0.202,-0.05,-0.049,-0.104,-0.057,-0.024,0.009,-0.026,0.084
GPN2 (UniProt Q9H9Y4),0.089,0.043,-0.056,-0.241 (active),-0.062,0.025,-0.022,0.032,-0.042,0.067,-0.022,0.019,0.036,,,-0.041,-0.027,0.12,0.028,0.057
HMGA1 isoform 2 (UniProt P17096),,,,,,-0.229,0.042,-0.043,-0.029,-0.034,0.053,0.01,0.047,,,0.022,0,-0.122,0.088,0.054
IRS2 (UniProt Q9Y4H2),,,,,,-0.079,0.04,-0.099,0.03,0.118,-0.209,0.254,0.049,0.164,-0.089,0.143,-0.009,0.014,0.047,-0.051
KIAA0930 isoform 2 (UniProt Q6ICG6),-0.004,-0.067,0.203,0.099,-0.01,-0.119,,,,0.042,-0.032,-0.017,-0.014,-0.229,-0.16,-0.258,-0.063,0.091,-0.085,-0.289
